Measured values taken from PubChem BioAssay (NCATS).
Results filed as inconclusive are left out. A number with no mark means an inactive call. The source made the active and inactive calls. Calls come from the whole dose curve; as a rule, active = well fitted cell-killing curve with a large enough effect; inconclusive = small, poorly fitted or top-dose-only effect; inactive = flat fitted curve, though single readings scatter.

assay: qHTS of pediatric cancer cell lines to identify multiple opportunities for drug repurposing: Primary screen for U-2 OS cells (AID 1347096); conditions: U-2 OS viability, CellTiter-Glo luminescence, 48 h; series mostly up to 46 µM; activity change, negative = cytotoxic: at the top concentration; note: nearly all actives have a fitted effect of over 50% in size
From the text: Drug repurposing or repositioning has been offered as a strategy for drug development in oncology programs. This approach has special potential for childhood cancers and other rare or orphan diseases, where the expected return on new drug development has been a disincentive to pharmaceuticals.
In this project we exploit the poly-pharmacology of drugs to discover new indications via phenotypic screening of a panel of 19 well-characterized cell lines derived from solid tumors seen in children and adolescents. The goal is to identify approved drugs with previously unrecognized anticancer properties that has the potential to reveal new mechanisms and biological processes involved in carcinogenesis or drug resistance. We employed a titration-based paradigm (quantitative high-throughput screening or qHTS), where all compounds were tested at multiple concentrations for their effect on cell viability. Concentration-response curves (CRCs) were derived directly from the primary screen, and both potency and efficacy values were used to identify compounds with robust bioactivity profiles. We screened the NIH Chemical Genomics Center (NCGC) Pharmaceutical Collection (NPC) and Mechanism Interrogation Plate (MIPE) small molecule collections of approved and investigational compounds against these cell lines; and measured metabolically active cells after 48 hours of compound treatment as a proxy for cell viability.
Assay Submitter: Nathalia J. Martinez, National Center for Advancing Translational Sciences, National Institutes of Health, Rockville, MD, USA; email: natalia.martinez@nih.gov
[1] Shen, M et al. Quantitative high-throughput phenotypic screening of pediatric cancer cell lines identifies multiple opportunities for drug repurposing. Oncotarget 2017 Dec 19;9(4):4758-4772. PMID 29435139.
The cells were obtained from University of North Carolina (UNC), Pediatric Preclinical Testing Program (PPT), and Coriell Institute (CI).
qHTS cell viability assay:
Cells were assayed in growth media at a density of 500-1,000 cells/well. Five microliters of cells were dispensed into 1,536-well, white, solid-bottom, TC-treated plates (Greiner Bio One) using a multidrop dispenser and incubated at 37 degrees C, 5% CO2, under a humidified atmosphere for 5 hours. Twenty-three nanoliters of compounds and controls (neutral control DMSO or positive control bortezomib at final concentration of 2.3 µM) were subsequently transferred by Kalypsys pintool. For primary screens, the MIPE collection was tested at 11-point dilutions (final concentrations range from 0.78 nM to 46 µM) and the NPC collection at 8-point dilutions (final concentrations range from 0.59 nM to 46 µM). Compounds tested in follow-up screens were assayed at 11-point dilutions. Cells were incubated for 48 hours, followed by addition of 3 µL of CellTiter-Glo (Promega). After a 15 min incubation at room temperature, samples were analyzed for luminescence intensity using a ViewLux High-throughput CCD imager equipped with clear filters.
Potency is the fitted concentration of half-maximal effect.

SMILES	activity change, negative = cytotoxic [%]	Potency
O=C(Nc1ccccc1-c1cn2c(CN3CCNCC3)csc2n1)c1cnc2ccccc2n1	-3.3	
Cc1ccc(C(=O)Nc2cccc(C(F)(F)F)c2)cc1Nc1nc(-c2cccnc2)nc2c1cnn2C	-2.91	
COc1ccc2cc(-c3nc(-c4ccc(S(C)=O)cc4)[nH]c3-c3ccncc3)ccc2c1 (stereo not given)	-17.6	
CC1CCC(C(=O)N(c2cc(C#CC(C)(C)C)sc2C(=O)O)C2CCC(O)CC2)CC1 (stereo not given)	-1.05	
COC(=O)[C@@H]1[C@H]2C[C@H]3c4[nH]c5ccccc5c4CCN3C[C@@H]2CC[C@@H]1O	3.91	
Nc1ncnc2c1ncn2[C@@H]1O[C@H](CO)C[C@@H]1O	-6.92	
O=c1c(-c2ccc(O)cc2)coc2cc(OC3O[C@H](CO)[C@H](O)[C@H](O)[C@H]3O)cc(O)c12 (stereo not given in full)	-4.15	
CN1[C@@H]2CCC[C@@H]1CC(NC(=O)c1nn(C)c3ccccc13)C2 (stereo not given in full)	0.488	
CC(C)n1cnc2c(NCCCCCCNC(=O)OC(C)(C)C)nc(NCCO)nc21	9.7	
CC(C)(C)COc1ccc(-n2cc(C(=O)O)cn2)cc1C#N	16.1	
CCOc1ccc(Nc2nc(-c3c(C)nc4ccccn34)cs2)cc1	-15.5	
CC(C)(Cc1ccc2ccccc2c1)NC[C@@H](O)COc1cccc(Cl)c1C#N	10.6	
CCCCCN(C)CCC(O)(P(=O)(O)O)P(=O)(O)O	-3.06	
C[C@]12CC[C@@H]3c4ccc(O)cc4C[C@@H](CCCCCCCCCS(=O)CCCC(F)(F)C(F)(F)F)[C@H]3[C@H]1CC[C@H]2O (stereo not given in full)	2.34	
CC[C@@]1(O)C[C@H](O[C@H]2C[C@H](N(C)C)[C@H](O[C@H]3C[C@H](O)[C@H](O[C@H]4CCC(=O)[C@H](C)O4)[C@H](C)O3)[C@H](C)O2)c2c(cc3c(c2O)C(=O)c2c(O)cccc2C3=O)[C@@H]1C(=O)OC	2.21	
CCOC(=O)O[C@]1(C(=O)OCCl)CC[C@@H]2[C@H]3CCC4=CC(=O)C=C[C@]4(C)[C@@H]3[C@@H](O)C[C@@]21C	9.78	
CCC(=O)O[C@]1(C(=O)CO)CC[C@H]2[C@@H]3CCC4=CC(=O)CC[C@]4(C)[C@@H]3CC[C@@]21C	16.4	
COc1cc2c(cc1OC)CN(CCc1ccc(NC(=O)c3cc(OC)c(OC)cc3NC(=O)c3cnc4ccccc4c3)cc1)CC2	-0.0284	
CNC(=O)c1ccc2cc(C3(O)CCn4cncc43)ccc2c1 (stereo not given)	3.94	
CCCCC1C(=O)N(c2ccccc2)N(c2ccccc2)C1=O	-4.49	

SMILES	activity change, negative = cytotoxic [%]	Potency
CCC(CC)[C@H](NC(C)=O)[C@@H]1[C@H](O)[C@@H](C(=O)O)C[C@@H]1N=C(N)N	9.37	
O=C1NC(=O)C(c2ccccc2)(c2ccccc2)N1	5.36	
C[N+](C)(C)CCCCCC[N+](C)(C)C	11	
COc1ccc(-c2nc(N3CCOCC3)c3sc(CN(C)c4ncc(C(=O)NO)cn4)cc3n2)cn1		11.8 nM (active)
COc1ccc(C2CC(c3ccccc3)=NN2c2ccc(S(N)(=O)=O)cc2)cc1 (stereo not given)	-5.72	
CCNc1cc(NC2CCC(O)CC2)nc(Nc2ccc3c(ccn3Cc3ccccc3)c2)n1 (stereo not given)	-21.1	
CO[C@H]1C=CO[C@@]2(C)Oc3c(C)c(O)c4c(O)c(c5c(c4c3C2=O)NC2(CCN(CC(C)C)CC2)N=5)=NC(=O)C(C)=CC=C[C@H](C)[C@H](O)[C@@H](C)[C@@H](O)[C@@H](C)[C@H](OC(C)=O)[C@H]1C	-20.5	
C[C@H]1[C@H](NC(=O)C(=NOC(C)(C)C(=O)O)c2csc(N)n2)C(=O)N1S(=O)(=O)O	8.76	
COc1ccc2c(Oc3ccc(NC(=O)c4c(C)n(CC(C)(C)O)n(-c5ccccc5)c4=O)nc3)ccnc2c1	-16.2	
N#Cc1ccc(NC(=O)Nc2ccccc2Br)c2n[nH]nc12	-20.7	
Nc1nc(F)nc2c1ncn2[C@@H]1O[C@H](COP(=O)(O)O)[C@@H](O)[C@H]1O	25.4	
N#CC(=C(N)Sc1ccccc1N)C(C#N)=C(N)Sc1ccccc1N	-25.6	
N[C@H](CSC(c1ccccc1)(c1ccccc1)c1ccccc1)C(=O)O	19	
CC(C)C(C)C=CC(C)C1CCC2C3=CC=C4CC(O)CCC4(C)C3CCC21C (stereo not given)	6.26	
COc1ccc2cccc(CCNC(C)=O)c2c1	8.37	
COc1ccc(Cc2ccc(NC(N)=O)cc2)cc1-c1cccc(Cl)c1	-8.98	
CC(C)OC(=O)C(C)(C)Oc1ccc(C(=O)c2ccc(Cl)cc2)cc1		inactive
OC[C@@H](O)[C@H](O)[C@H](O)[C@@H](O)CO		inactive
CC(=O)OC1C(C)OC(Oc2c(-c3ccc(O)cc3)oc3cc(O)cc(O)c3c2=O)C(O)C1OC(C)=O (stereo not given)	-6.25	
COc1ccc(-c2coc3cc(O)cc(O)c3c2=O)cc1	14.4	
